Screening data from PubChem BioAssay.
In the library only some 19% were active in any assay of this set; here they are far more common.
HT1080NT lethal: kills 2HG-producing HT-1080-NT fibrosarcoma cells; Potency, µM (top dose mostly 46.1 µM), for inactives: at the top dose activity, negative = less viability, most hits filed as cytotoxic; 1.6% of 360,000 active; AID 686970; HT-1080-NT fibrosarcoma viability, CellTiter-Glo ATP luminescence, 48 h;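 note: NT is the 2HG producing partner of a matched IDH1 knockdown line; potency is the fitted concentration of half-maximal effect; 0% = DMSO-treated cells and -100% = media-only wells without cells; nearly all actives have a fitted effect of over 55% in size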
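Luminescent CellTiter-Glo readout after 48 hours of compound exposure at 37 degrees C defined viability of HT-1080-NT cells. Activity was normalized to DMSO wells and cell-free media wells; concentration-response curves were fitted and assigned curve classes.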
DT40 TDP1 CPT: DT40-hTDP1 cell growth loss with CPT; chicken DT40 Tdp1-/-;hTDP1 cells + 20 nM CPT, ATP luminescence, 48 h; 12% of 420,000 active; Potency, µM (top dose mostly 46.2 µM), without a hit: top-dose activity change, negative = growth inhibition, actives largely listed as inhibitors; AID 686979; note: potency is the fitted concentration of half-maximal effect; nearly all actives have a fitted effect of over 55% in size
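Chicken DT40 Tdp1-/- cells stably complemented with human TDP1 were seeded at 400 cells/well in medium containing 20 nM camptothecin, exposed to pin-transferred compounds, and grown at 37 °C for at least 48 hr. Viability was read as ATP luminescence.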
HT1080 IDH1KD tx: toxicity to HT-1080 IDH1 knockdown cells (counter line). HT-1080 IDH1 knockdown viability, ATP luminescence, 48 h. Potency, µM (highest dose often 46.1 µM), for inactives: at the top dose activity, negative = toxicity, hits mostly cytotoxic. 2% of 360,000 active. AID 686971;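 note: potency is the fitted concentration of half-maximal effect; 0% = DMSO wells and -100% = cell-free medium wells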
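HT-1080-IDH1KD cells (IDH1 knocked down), 750/well in RPMI with 5% FBS, treated with compound 48 h at 37 degrees C. Viability by CellTiter-Glo luminescence, normalised to DMSO and no-cell wells; concentration-response curves classed.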
IL-1B inflam inh: inflammasome signaling inhibition, IL-1 beta readout | THP-1 LPS/ATP IL-1B secretion, AlphaLISA, 16 h; hits give low values | activity change, % at 57.5 µM | 4.7% of 360,000 active | AID 743279; in the data active = activity change below about -50%; inconclusive = mostly about -30% to -49%
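THP-1 cells pretreated 1 hr with compounds (up to 57.5 uM final), then stimulated with LPS (250 ng/mL final) plus ATP (1.25 mM final); secreted IL-1B measured by AlphaLISA after 16 hr, decreased signal indicating inhibition.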
DT40 TDP1 no CPT: qHTS for Inhibitors of human tyrosyl-DNA phosphodiesterase 1 (TDP1): qHTS in cells in absence of CPT; 15% of 420,000 active; DT40 Tdp1-/- hTDP1 cells, no CPT, ATP luminescence, 48 h; Potency, µM (doses to about 46.2 µM), for the others: top-dose activity change, negative = growth inhibition, hits mostly inhibitors; note: potency is the fitted concentration of half-maximal effect; nearly all actives have a fitted effect of over 55% in size
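Chicken DT40 Tdp1-/- cells stably complemented with human TDP1 were seeded at 400 cells/well with DMSO in place of 20 nM camptothecin. After compound pinning, cells grew at least 48 hr at 37 °C; viability read by CellTiter-Glo luminescence.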
The depositor's hits bear a star; u = inconclusive; x = no result given; ! = not confirmed by another sample; [ ] = dose if it differs, or a comment. Unless noted, calls come from the whole dose curve; as a rule, active = well fitted curve in the direction sought with a large enough effect; inconclusive = small, poorly fitted or top-dose-only effect, or another doubt; inactive = no such curve, though single readings can be large; an effect the other way counts as inactive or inconclusive. Unless noted, % is set by controls: 0 for no effect and ±100 for the full control effect.

SMILES	HT1080NT lethal	DT40 TDP1 CPT	HT1080 IDH1KD tx	IL-1B inflam inh	DT40 TDP1 no CPT
Cc1ccc(/C=N/n2cnc3sc4c(c3c2=O)CCCC4)o1	u	-21%	-14%	-58*	-18%
CSc1ccc(CN2C(=O)C(C)ON=C2c2ccccc2F)cc1 (stereo not given)	7%	u	0%	20	u
Cc1cc(Cl)ccc1OCCCC(=O)N1CCCCC1	3%	-24%	-14%	-29	u
CCCOc1ccc(C(C)(O)CN2CCOCC2)cc1 (stereo not given)	6%	-2%	2%[9.24 µM]	2	-21%
COc1ccc(-n2ncc(C(=O)N3CCOCC3)c2C2CCN(C(=O)OC(C)(C)C)CC2)cc1	x	6%	x	x	-1%
O=C(CSc1n[nH]c(=O)[nH]c1=O)Nc1ccc(Br)cc1Br	2%[9.24 µM]	-12%	-3%	5	11%
O=C(NCc1ccccc1)c1cc(C2CCCN(S(=O)(=O)c3cccs3)C2)on1 (stereo not given)	20%	u	10%	-59*	u
COc1ccc(OCCN2CCC(C(=O)NC(c3ccc(C)cc3)c3ccccn3)CC2)cc1 (stereo not given)	-2%	-28%	-2%	-27	-15%
O=C(NCc1ccco1)C1CC(c2ccc(Cl)c(Cl)c2)=NO1 (stereo not given)	u	13µM*	-5%	21	8.2µM*
COc1c(C(CC(C)C)OC(C)=O)ccc2c1C(=O)OCc1cc(C)cc(O)c1O2 (stereo not given)	-27%	9.2µM*	u	-24	12µM*
COc1ccc(CN2CCN(C(=O)c3ccc(S(=O)(=O)NCc4ccco4)cc3)CC2)cc1F	-8%	9.2µM*	-19%	-13	u
CCc1ccc(OC(=O)CSc2nnc(-c3ccc4c(c3)OCO4)o2)cc1	x	-1%	x	x	-6%
CCOC(=O)c1cnc(-n2cc(C)cn2)nc1Nc1ccccc1OCC	19%	10µM*	5%	27	6.5µM*
COc1ccc(CCNC(=O)c2ccccc2C(=O)NCCc2ccc(OC)cc2)cc1	-2%	-9%	0%	4	-11%
CC(=O)Nc1nnc(-c2c(-c3c(Cl)cccc3Cl)noc2C)o1	2%	19%	0%	23	-9%
Cc1cc(C)n(CCC(=O)N2CCCC(N3CCN(c4cccc(Cl)c4)CC3)C2)n1 (stereo not given)	1%	u	-1%	24	u
Cc1ccnc(NC(=O)C2CCN(S(=O)(=O)c3cccc4nsnc34)CC2)c1	1%	-6%	4%	-53*	-7%
COc1ccc(NC(=O)c2ccc3c(SCC(=O)O)c4c(nc3c2)CCCC4)cc1OC	x	6%	x	x	1%
CC(=O)c1ccc(NC(=O)C(Cc2ccccc2)n2cccc2)cc1 (stereo not given)	13%	u	11%	7	u
Cc1c(C(=O)NCCSCc2cccc(C(F)(F)F)c2)cnn1-c1ccc(Cl)cc1	-15%	u	u	-57*	u
COCCNc1c(-c2ccc(O)cc2)nc2ccc(Cl)cn12	4%	33µM*	2%	-13	-101%
NC1=NC[C@@H](Cc2ccc(O)cc2)N1CCc1cccc2ccccc12	-10%	18µM*	1%	-5	u
COc1ccc2c(c1)nc(N)n2Cc1ccccc1	-9%	u	0%	-98*	u
Cc1cc(C)cc(Oc2nc3ccccn3c(=O)c2/C=C(\C#N)C(=O)NC2CCS(=O)(=O)C2)c1 (stereo not given)	-29%	u	u	12	9.2µM*
CCC(C)C(NC(=O)C1CCC(C)CC1)C(=O)NCc1ccccn1 (stereo not given)	27%	-2%	29%	22	-26%
SMILES	HT1080NT lethal	DT40 TDP1 CPT	HT1080 IDH1KD tx	IL-1B inflam inh	DT40 TDP1 no CPT
Cc1cc(C)c2c(N)c(C(=O)NC3CCCC3)sc2n1	8%	-2%	15%	u	-29%
O=S(=O)(Nc1nc2ccccc2nc1Nc1ccc2c(c1)OCO2)c1ccc(F)cc1	4%	18µM*	1%	15	13µM*
CC(C)OC(=O)CSc1nc2ccccc2s1	10%	13%	13%	6	-22%
OCCNc1nnc(-c2ccccc2)c(-c2ccccc2)n1	-2%	u	-15%	15	u
O=C(NC1CCCCC1)C(c1ccncc1)N(Cc1ccccc1)C(=O)c1ccc(-c2ccccc2)[nH]1 (stereo not given)	u	16µM*	u	-28	u
O=C(COC(=O)Cc1c(F)cccc1Cl)NC(=O)c1ccccc1	4%	-2%	10%	0	-23%
COc1ccc(C(=O)NCCCn2nc(C)cc2C)cc1S(=O)(=O)N1CCOCC1	8%	0%	4%	10	-1%
O=C(CSc1nnc(NCc2ccccc2)s1)NC1CCS(=O)(=O)C1 (stereo not given)	6%	9%	1%	-6	14%
O=C(CCSCc1cccc(F)c1)NCc1ccc(F)cc1	0%	u	5%	19	18µM*
Cc1cccc(CNC(=O)c2cc3cc(S(=O)(=O)N4CCCCC4)ccc3n2C)c1	x	u	x	x	18µM*
O=C(COc1ccccc1Cl)Nc1ccc2nc(SCC(=O)N3CCOCC3)sc2c1	x	u	x	x	4.1µM*
Cc1ccc(S(=O)(=O)N2CCCCC2)cc1NC(=O)c1ccc(=O)[nH]c1	0%	0%	2%	2	-9%
CC(=O)Nc1c(O)nc(SCc2ccccc2C#N)[nH]c1=O	5%	13%	11%	-5	7%
COc1cc(CNC(=O)c2cc(-c3cc(F)ccc3OCC3CCCO3)n[nH]2)cc(OC)c1 (stereo not given)	3%	u	0%	-21	21µM*
ONC(=Nc1ccccc1Cl)c1c(F)cccc1F	-3%	u	-7%	0	u
Cc1ccc(-n2c(SCC(=O)NCc3ccc(F)cc3)nc3c([nH]c4ccccc43)c2=O)cc1	x	18µM*	x	x	23µM*
CCOC(=O)C1CCN(c2cc(=O)n(Cc3ccc(F)cc3)c(=O)[nH]2)CC1	5%	-4%	2%	-14	-21%
CN(C(=O)CSC1=Nc2ccccc2C2=NC(c3ccccc3)C(=O)N12)C1CCCCC1 (stereo not given)	-8%	21µM*	-13%	7	u
O=C(Nc1ccc2nc3n(c(=O)c2c1)CCCC3)c1ccccc1F	11%	-18%	12%	-11	1%
N#CC1=C(N)C(C#N)(C#N)C(c2ccc[nH]2)C2CCCC=C12 (stereo not given)	-24%	u	u	-27	u
O=C(NCCCN1CCOCC1)c1ccc2c(=O)n(Cc3cccc(Br)c3)c(=S)[nH]c2c1	u	-17%	u	-65*	u
CCOc1c(OC)cccc1C1CC(=O)Nc2cc3c(cc21)OCCO3 (stereo not given)	u	u	u	3	u
COc1ccccc1CN(C)C(=O)c1cccc(S(=O)(=O)N2CCCc3ccccc32)c1	0%	u	-7%	-29	12µM*
